Results as given in PubChem BioAssay AID1159580 (chemical genetic matrix, 2015).
Several values for one entry are separate records, joined by “and”; a condition that tells them apart may be missing. Equal entries are not always repeated. In all, about 5,500 compounds went through this assay and about 2,000 (36%) were called active. Roughly 18% stayed inconclusive and do not appear here. Rule as the data show it: active = normalized growth mostly below about 0.91 (no sharp cut-off); inconclusive = no clear call, values can overlap the other calls; inactive = mostly above about 0.92. This is one part of the list.

Assay: chemical genetic growth profiling, strain panel (AID 1159580);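 also: tested at 20 µM; growth read once vehicle control cultures reached saturation at 30 °C; 1 = growth at the plate median or of vehicle wells; lower values mean less growth of the strain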
Details: S. cerevisiae deletion strains, growth OD
[1] = locus YPL241C, strain CIN2, hits give low values
[2] = locus YHR030C, strain SLT2, hits give low values
[3] = locus YHR079C, strain IRE1, hits give low values
[4] = locus YJL095W, strain BCK1, hits give low values
[5] = locus YJR066W, strain TOR1, hits give low values
[6] = locus YLR113W, strain HOG1, hits give low values
[7] = locus YNL183C, strain NPR1, hits give low values
[8] = locus YOR231W, strain MKK1, hits give low values
[9] = locus YPL256C, strain CLN2, hits give low values

Measured: normalized growth

CCN1CCc2nc(N)oc2CC1
inactive: locus YAL013W, strain DEP1, hits give low values 1.03 | locus YAL040C, strain CLN3, hits give low values 0.981 | locus YCL061C, strain MRC1 (second series), hits give low values 1 | locus YDR363W, strain ESC2, hits give low values 1.03 | locus YER002W, strain NOP16, hits give low values 0.993 | locus YMR263W, strain SAP30, hits give low values 1 | locus YNL175C, strain NOP13, hits give low values 1.01 | locus YNL197C, strain WHI3, hits give low values 1.02 | locus YNL224C, strain SQS1, hits give low values 0.995 | locus YOR083W, strain WHI5 (second series), hits give low values 0.999 | [1] 0.998

CCCCCCCCCCCCCCCC(=O)OCC(O)[C@H]1OC(=O)C(O)=C1O (stereo partly drawn)
active: [2] 0.804 | [3] 0.83 | [4] 0.823 | [5] 0.777 | [6] 0.724 | [7] 0.703 | [8] 0.834 | [9] 0.763

O=C1O[C@H](C(O)CO)C(O)=C1O (stereo partly drawn)
inactive: locus YAL021C, strain ccr4, hits give low values 0.975 | locus YAL026C, strain drs2, hits give low values 0.974 | locus YAL030W, strain snc1, hits give low values 0.988 | locus YBL061C, strain skt5, hits give low values 0.984 | locus YBR009C, strain hhf1, hits give low values 0.992 | locus YBR021W, strain FUR4, hits give low values 0.976 | locus YBR023C, strain chs3, hits give low values 0.978 | locus YBR171W, strain sec66, hits give low values 0.983 | locus YBR229C, strain ROT2, hits give low values 0.991 | locus YBR231C, strain swc5, hits give low values 1.01 | locus YBR279W, strain paf1, hits give low values 0.986 | locus YCL011C, strain gbp2, hits give low values 0.989 | locus YCL016C, strain dcc1, hits give low values 0.986 | locus YCL029C, strain bik1, hits give low values 0.96 | locus YCL061C, strain MRC1, hits give low values 0.975 | locus YCL069W, strain vba3, hits give low values 0.997 | locus YCR088W, strain abp1, hits give low values 0.985 | locus YDL005C, strain med2, hits give low values 0.983 | locus YDL035C, strain GPR1, hits give low values 1.03 | locus YDL040C, strain nat1, hits give low values 0.987 | locus YDL074C, strain BRE1, hits give low values 0.997 | locus YDL101C, strain DUN1, hits give low values 0.993 | locus YDL185W, strain tfp1, hits give low values 0.973 | locus YDL192W, strain arf1, hits give low values 0.977 | locus YDR001C, strain nth1, hits give low values 0.99 | locus YDR069C, strain doa4, hits give low values 0.991 | locus YDR101C, strain arx1, hits give low values 0.954 | locus YDR137W, strain rgp1, hits give low values 0.971 | locus YDR159W, strain sac3, hits give low values 0.984 | locus YDR162C, strain NBP2, hits give low values 1.01 | locus YDR195W, strain ref2 0.991 | locus YDR297W, strain sur2, hits give low values 0.992 | locus YDR318W, strain mcm21, hits give low values 1 | locus YDR334W, strain swr1, hits give low values 0.979 | locus YDR335W, strain msn5, hits give low values 0.993 | locus YDR388W, hits give low values 0.977 | locus YDR392W, strain spt3, hits give low values 0.916 | locus YDR502C, strain sam2, hits give low values 0.996 | locus YEL003W, strain gim4, hits give low values 1 | locus YEL037C, strain rad23, hits give low values 0.988 | locus YEL061C, strain CIN8 (second series), hits give low values 0.989 | locus YEL061C, strain CIN8, hits give low values 1.02 | locus YER015W, strain faa2, hits give low values 0.971 | locus YER016W, strain bim1, hits give low values 0.997 | locus YER110C, hits give low values 0.974 | locus YER111C, strain swi4, hits give low values 0.983 | locus YER155C, strain BEM2 (second series), hits give low values 0.992 | locus YER155C, strain BEM2, hits give low values 0.976 | locus YER167W, strain BCK2, hits give low values 1 | locus YFR010W, strain ubp6, hits give low values 0.975 | locus YGL078C, strain dbp3, hits give low values 0.964 | locus YGL086W, strain mad1, hits give low values 0.957 | locus YGL167C, strain pmr1, hits give low values 0.984 | locus YGL173C, strain kem1, hits give low values 0.982 | locus YGL227W, strain vid30, hits give low values 0.992 | locus YGL240W, strain doc1, hits give low values 0.986 | locus YGL248W, strain PDE1, hits give low values 0.997 | locus YGL253W, strain hxk2, hits give low values 0.992 | locus YGR135W, strain pre9, hits give low values 1.01 | locus YGR229C, strain SMI1, hits give low values 1.01 | locus YGR252W, strain gcn5, hits give low values 1.06 | locus YHR013C, strain ard1, hits give low values 0.957 | locus YHR027C, strain rpn1, hits give low values 1.01 | [2] 0.991 and 0.989 | locus YHR079C, strain IRE1 (second series), hits give low values 0.984 | [3] 1 | locus YHR094C, strain hxt1, hits give low values 0.976 | locus YHR129C, strain ARP1, hits give low values 1 | locus YHR142W, strain chs7, hits give low values 0.979 | locus YHR200W, strain rpn10, hits give low values 0.982 | locus YIL066C, strain RNR3, hits give low values 0.987 | locus YIL073C, strain SPO22, hits give low values 0.997 | locus YIL125W, strain kgd1, hits give low values 0.967 | locus YIR030C, strain dcg1, hits give low values 0.978 | locus YJL092W, strain hpr5, hits give low values 0.988 | locus YJL095W, strain BCK1 (second series), hits give low values 0.991 | [4] 1.02 and 0.983 | locus YJL115W, strain asf1, hits give low values 0.987 | locus YJL129C, strain trk1, hits give low values 0.992 | locus YJL134W, strain LCB3, hits give low values 0.987 | locus YJL154C, strain vps35, hits give low values 1 | locus YJL164C, strain tpk1, hits give low values 0.969 | locus YJL166W, strain qcr8, hits give low values 0.97 | locus YJL168C, strain set2, hits give low values 0.979 | locus YJL187C, strain SWE1 (second series), hits give low values 0.999 | locus YJL187C, strain SWE1, hits give low values 0.986 | locus YJR043C, strain POL32, hits give low values 0.999 | [5] 0.943 | locus YKL009W, strain mrt4, hits give low values 1.01 | locus YKL068W, hits give low values 0.992 | locus YKL085W, strain MDH1 (second series), hits give low values 0.992 | locus YKL085W, strain MDH1, hits give low values 0.992 | locus YKL160W, strain elf1, hits give low values 0.971 | locus YKR001C, strain vps1, hits give low values 0.949 | locus YKR026C, strain gcn3, hits give low values 0.99 | locus YKR091W, strain srl3, hits give low values 0.986 | locus YLL001W, strain dnm1, hits give low values 0.987 | locus YLL026W, hits give low values 0.998 | locus YLL041C, strain sdh2, hits give low values 0.988 | locus YLR027C, strain aat2, hits give low values 0.99 | locus YLR039C, strain RIC1, hits give low values 1.03 | locus YLR058C, strain SHM2, hits give low values 1.01 | locus YLR102C, strain apc9, hits give low values 0.98 | [6] 0.974 | locus YLR221C, strain rsa3, hits give low values 0.975 | locus YLR258W, strain gsy2, hits give low values 0.99 | locus YLR262C, strain YPT6 (second series), hits give low values 0.952 | locus YLR262C, strain YPT6, hits give low values 1.04 | locus YLR268W, strain sec22, hits give low values 0.933 | locus YLR320W, strain mms22, hits give low values 0.975 | locus YLR330W, strain CHS5, hits give low values 0.99 | locus YLR342W, strain FKS1 (second series), hits give low values 0.989 | locus YLR342W, strain FKS1, hits give low values 0.98 | locus YLR357W, strain rsc2, hits give low values 0.952 | locus YLR370C, strain arc18, hits give low values 0.986 | locus YLR371W, strain rom2, hits give low values 0.959 | locus YLR384C, strain iki3, hits give low values 0.971 | locus YLR418C, strain cdc73, hits give low values 1.02 | locus YML016C, strain PPZ1, hits give low values 0.958 | locus YML032C, strain rad52, hits give low values 1.02 | locus YML120C, strain ndi1, hits give low values 0.978 | locus YML124C, strain tub3, hits give low values 0.972 | locus YMR058W, strain fet3, hits give low values 0.99 | locus YMR078C, strain ctf18, hits give low values 0.961 | locus YMR125W, strain sto1, hits give low values 0.979 | locus YMR129W, hits give low values 0.996 | locus YMR205C, strain PFK2, hits give low values 0.963 | locus YMR223W, strain ubp8, hits give low values 0.982 | locus YMR231W, strain pep5, hits give low values 0.986 | locus YMR307W, strain GAS1, hits give low values 1.01 | locus YNL067W, strain RPL9B, hits give low values 1 | locus YNL071W, strain lat1, hits give low values 0.986 | locus YNL128W, strain TEP1, hits give low values 0.988 | [7] 0.932 | locus YNL209W, strain ssb2, hits give low values 0.998 | locus YNL233W, strain BNI4, hits give low values 0.993 | locus YNL248C, strain rpa49, hits give low values 0.983 | locus YNL250W, strain rad50, hits give low values 0.962 | locus YNL271C, strain bni1, hits give low values 0.966 | locus YNL298W, strain CLA4, hits give low values 0.979 | locus YNL307C, strain MCK1, hits give low values 0.965 | locus YNL322C, strain KRE1 (second series), hits give low values 0.984 | locus YNL322C, strain KRE1, hits give low values 0.995 | locus YNR049C, strain mso1, hits give low values 0.986 | locus YNR052C, strain pop2, hits give low values 0.985 | locus YOL006C, strain TOP1, hits give low values 0.979 | locus YOL012C, strain htz1 1.07 | locus YOL147C, strain pex11, hits give low values 0.982 | locus YOR001W, strain rrp6, hits give low values 0.989 | locus YOR061W, strain CKA2, hits give low values 0.992 | locus YOR069W, strain VPS5, hits give low values 0.991 | locus YOR070C, strain gyp1, hits give low values 0.989 | locus YOR080W, strain dia2, hits give low values 0.981 | locus YOR083W, strain WHI5, hits give low values 0.973 | locus YOR106W, strain vam3, hits give low values 0.962 | locus YOR136W, strain idh2, hits give low values 0.96 | locus YOR144C, strain elg1, hits give low values 0.974 | locus YOR184W, strain ser1, hits give low values 0.991 | [8] 0.965 | locus YOR265W, strain rbl2, hits give low values 0.984 | locus YOR270C, strain vph1, hits give low values 0.987 | locus YOR290C, strain snf2, hits give low values 0.953 | locus YOR316C, strain cot1, hits give low values 0.976 | locus YPL051W, strain arl3, hits give low values 0.977 | locus YPL078C, strain atp4, hits give low values 0.979 | locus YPL106C, strain sse1, hits give low values 0.93 | locus YPL240C, strain hsp82, hits give low values 0.995 | [1] 0.993 | [9] 1 | locus YPR119W, strain clb2, hits give low values 0.976 | locus YPR141C, strain kar3, hits give low values 0.973 | locus YPR163C, strain tif3, hits give low values 0.975 | locus YPR167C, strain met16, hits give low values 0.998 | strain wtn01, hits give low values 0.932
